Potency and cytotoxicity increase data for 40 compounds are collected here from PubChem BioAssay (Tox21).

Each structure is given as a SMILES string. Inconclusive results are not listed. Entries that show only a call come without a potency. Active and inactive are the calls of the source. The call rests on the fitted dose curve; in most records, active means well fitted activation curve with a large enough effect in the repeat runs; inconclusive means weak or mixed curves; inactive means flat fitted curve, though single readings scatter.
Potency means the concentration at half of the fitted maximal effect.

The assay in a line: A CellTox Green Cytotoxicity Assay to monitor cytotoxicity in HEK293 cells - 8 hour (AID 1224884). Further: nearly all actives have a fitted effect of over 35% in size. The note with it: CellTox Green fluorescence; series mostly up to 76.8 µM. From the text:
National Center for Advancing Translational Sciences [NCATS]
NIH Chemical Genomics Center [NCGC]
U.S. Environmental Protection Agency [EPA]
National Institutes of Environmental Health Sciences [NIEHS]
National Toxicology Program [NTP]
Cell-based models are critical for drug discovery. Determining the natural cytotoxic effects resulting from test compounds is an essential research activity. A CellTox Green Cytotoxicity Assay to monitor cytotoxicity in real time of continues cell culture during 40 hours of the compound treatment was used to screen Tox21 10K library compounds in Hek293 cells. CellTox Green Cytotoxicity Assay is a nonlytic, homogeneous, biofluorescent method to measure cytotoxicity in cell culture after experimental manipulation. The assay system uses a proprietary asymmetric cyanine dye that is excluded from viable cells but preferentially stains the dead cell's DNA. […] Viable cells produce no appreciable increases in fluorescence. Therefore, the fluorescence signal produced by the binding interaction with dead cell DNA is proportional to cytotoxicity.
The mixture of Hek293 cell suspension and reagents were dispensed at 600cells/6 ul/well in 1536-well tissue culture treated black solid bottom plates using a Multidrop dispenser. After the assay plates were incubated at a 37 C/5% CO2 incubator for 5 hours, 23 nL of compounds dissolved in DMSO, positive and negative controls was transferred to the assay plate by a pintool work station. The plates were incubated at 37 C for 40 hours. The fluorescence intensity were measured at 0h, 8h, 16h, 24h, 32h and 40h time points using ViewLux plate reader during compound treatment.
On to `N#CC(CCc1ccc(Cl)cc1)(Cn1cncn1)c1ccccc1` (stereo not given), for which the Potency result is “inactive”. The same measure, in the same setting: with `COC(=O)c1c(C(F)F)nc(C(F)(F)F)c(C2=NCCS2)c1CC(C)C` the entry was “inactive”; with `CC(C)CP(=S)(S)CC(C)C`, “inactive”; with `Cc1nnc2n1-c1sc(CCC(=O)N3CCOCC3)cc1C(c1ccccc1Cl)=NC2`, “inactive”. On the same count and under the same terms, with `Nc1c(Br)cc([N+](=O)[O-])cc1[N+](=O)[O-]` the entry was “inactive”; with `CC1(C)CON(Cc2ccccc2Cl)C1=O`, “inactive”; with `CNC(=O)N(C)c1nc2ccccc2s1`, “inactive”. `CC(C1CC1)C(O)(Cn1cncn1)c1ccc(Cl)cc1` (stereo not given): the Potency entry is “inactive”. Same read-out and setting: with `O=C(Nc1ccccc1)N(Cc1ccc(Cl)cc1)C1CCCC1` the entry was “inactive”; with `CC1CCC(=O)O1` (stereo not given), “inactive”; with `O=C(O)C(Br)CBr` (stereo not given), “inactive”. As for `O=C1c2ccccc2C(=O)c2ccccc21`, the cytotoxicity increase was 6.23% [at 15.8 µM] (inactive). `Cc1cnc[nH]1`: the Potency entry is “inactive”. With `CCOC(=O)CP(=O)(OCC)OCC`, the Potency result is “inactive”. Same read-out and setting: for `ClCCOCOCCCl` the value was “inactive”. On the same count and under the same terms, for `CC1=C(C(=O)Nc2ccccc2)S(=O)(=O)CCO1` the value was “inactive”; for `CC(C(=O)c1ccccc1)N(C)C` (stereo not given), “inactive”. On to `CN1CCN(C(=O)O[C@H]2c3nccnc3C(=O)N2c2ccc(Cl)cn2)CC1`, for which the Potency entry was “inactive”. Same read-out and setting: with `O=NN1CCCCC1` the entry was “inactive”; with `CC(COc1ccc(Oc2ccccc2)cc1)Oc1ccccn1` (stereo not given), “inactive”; with `COC(=O)c1ccccc1S(=O)(=O)NC(=O)N(C)c1nc(C)nc(OC)n1`, “inactive”.

Turning to `CC1CCCCC1NC(=O)Nc1ccccc1` (stereo not given), the Potency result is “inactive”. The same measure, in the same setting: for `OC(c1ccccc1)(c1ccccc1)C1CCNCC1` the value was “inactive”; for `CCCCN(CCCCO)N=O`, “inactive”; for `ClC(Cl)Br`, “inactive”. On the same count and under the same terms, for `CC1(C)C(=O)NC(=O)NC1=O` the value was 49 µM (active). The same measure, in the same setting: for `CCC(Cl)[N+](=O)[O-]` (stereo not given) the value was “inactive”. In the case of `CN/C(=N\[N+](=O)[O-])NCC1CCOC1` (stereo not given), the Potency result is “inactive”. On the same count and under the same terms, with `CNC(=O)Oc1c(C(C)(C)C)cc(C)cc1C(C)(C)C` the entry was “inactive”. The same measure, in the same setting: with `ClCC(Cl)(Cl)Cl` the entry was “inactive”; with `O=C1OC(CCN2CCCCC2)OC1(c1ccccc1)c1ccccc1` (stereo not given), “inactive”; with `CC(C=O)Cc1ccc2c(c1)OCO2` (stereo not given), “inactive”. On the same count and under the same terms, with `C#CCN1C(=O)COc2cc(F)c(N3C(=O)C4=C(CCCC4)C3=O)cc21` the entry was “inactive”; with `CCOP(=S)(OCC)Oc1cc(-c2ccccc2)on1`, “inactive”.

In the case of `Clc1ccccc1N1CCNCC1`, the Potency entry was “inactive”. On the same count and under the same terms, with `NC1=NC(=O)C(c2ccccc2)O1` (stereo not given) the entry was “inactive”; with `COc1cc2c(cc1OC)[C@@]13CCN4CC5=CCO[C@H]6CC(=O)N2[C@H]1[C@H]6[C@H]5C[C@H]43`, “inactive”; with `CC(=O)C(Cl)Cl`, “inactive”. Same read-out and setting: with `CCOP(=S)(OCC)Oc1nc(Cl)n(C(C)C)n1` the entry was “inactive”; with `OCCBr`, “inactive”.
